Pf growth 48h – inhibits P. falciparum growth in the first generation, 48 h; P. falciparum luciferase growth in erythrocytes, 48 h; Potency, µM (titrated, usually from 28.7 µM), for the others: top-dose activity change, negative = inhibition, hits mostly inhibitors; hit rate 5.9% among 310,000; AID 504832; also: % is scaled to controls: 0 for no effect and ±100 for the full control effect
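Luciferase-expressing parasites in RBCs, 2% Hct / 0.1% parasitemia final; RPMI 1640 + 0.5% Albumax; 37 C, 5% CO2, one generation; luminescence read-out, lower signal = inhibition.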
SARS PLpro yeast – inhibitors of SARS-CoV papain-like protease in yeast; AID 485353; Potency, µM (top dose mostly 32.9 µM), inactives show at the top dose activity, positive = growth rescue, actives largely listed as activators; S. cerevisiae expressing SARS-CoV PLpro, growth rescue; hit rate 0.19% among 330,000; calls by dose curve; also: 0% is about no effect; nearly all actives have a fitted effect of over 55% in size
Pf growth 96h – P. falciparum growth inhibition at 96 hours; Potency, µM (top dose mostly 28.7 µM), for inactives: at the highest dose activity change, negative = inhibition, hits mostly inhibitors; hit rate 6.9% among 320,000; P. falciparum luciferase reporter growth, 96 h; AID 504834; also: % is scaled to controls: 0 for no effect and ±100 for the full control effect
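Erythrocytes infected with luciferase-expressing P. falciparum were dispensed at 2% hematocrit and 0.05% parasitemia (final), then incubated with compounds 96 hours at 37 C in 5% CO2. Luminescence after detection reagent addition reported growth.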
AMA1 RON2 block – inhibitors of Plasmodium falciparum AMA1-RON2 interaction. AlphaScreen AMA1-biotinylated RON2 peptide binding. Potency, µM (doses to about 58.2 µM), inactives show at the top dose activity change, negative = inhibition, usual class: inhibitors. hit rate 0.2% among 360,000. AID 720542;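 also: 0% = vehicle wells and -100% = peptide control; nearly all actives have a fitted effect of over 45% in size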
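AMA1 (3D7) with his tag at 25 nM final met compounds first, then biotinylated RON2 peptide at 25 nM; detection used donor plus acceptor beads, 10 µg/mL apiece, read by AlphaScreen after 30 min at room temperature.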
Starred values were filed as active, the others as inactive; i = inactive; ? = inconclusive; . = no result shown; [ ] = dose if it differs, or a comment. A selection: hits, their analogues and other compounds. The true share with any hit is near 9.4%. Unless noted, calls follow the shape of the dose curve; as a rule, active = well fitted curve in the direction sought with a large enough effect; inconclusive = small, poorly fitted or top-dose-only effect, or another doubt; inactive = no such curve, though single readings can be large; an effect the other way counts as inactive or inconclusive. Potency is read from the fitted curve at half-maximal effect.

SMILES	Pf growth 48h	SARS PLpro yeast	Pf growth 96h	AMA1 RON2 block
COc1ccc(-c2nn(-c3ccccc3)cc2/C=N/NC(=O)c2ccc3c(c2)OCO3)cc1	?	2.8%	?	.
CCOc1cc(C(=O)Nc2nnc(CC)s2)ccc1OCC(=O)N1CCOCC1	0.262µM*	0.0%	?	9.3%
Cc1ccc(/C=C/C(=O)O)cc1S(=O)(=O)NC1CCS(=O)(=O)C1 (stereo not drawn)	8.4%	-0.8%	-10.7%	2.7%
COc1ccc(OC)c2[nH]c(=O)c(CCNC(=O)c3ccc(Br)o3)cc12	11.7µM*	-8.8%	.	-3.0%
CCOC(=O)c1cc2occc2n1CC(=O)N1CCCc2ccccc21	9.28µM*	0.5%	i	-17.2%
COc1ccc(C(=O)NCCCNC(=O)c2cccnc2)cc1Br	-6.2%	-3.4%	?	0.3%
Cc1ccc(OCC(=O)N2CCN(S(=O)(=O)c3ccccc3[N+](=O)[O-])CC2)cc1	9.28µM*	0.8%	30.2%[5.75 µM]	-1.1%
Cc1cccc(NC(=O)c2nc[nH]c2C(=O)NCCCNC(=O)c2[nH]cnc2C(=O)Nc2cccc(C)c2)c1	.	1.9%	.	111.0%
O=C1Cc2ccccc2N1c1ccccc1	.	0.7%	.	-3.7%
CCOC(=O)C1(Cc2cccc(Cl)c2)CCCN(C(=O)c2ccoc2C)C1 (stereo not drawn)	?	-10.6%	?	7.5%
CCCCn1c(=NC(=O)c2ccco2)c(C(=O)OCC)cc2c(=O)n3cccc(C)c3nc21	11.7µM*	0.5%	5.86µM*	-0.4%
CCOc1cc(CO)c(Br)cc1OCC(=O)O	19.0%	1.0%	.	-1.7%
COc1ccc(CCN2C(=S)NC3CC2(C)Oc2ccc([N+](=O)[O-])cc23)cc1OC (stereo not drawn)	.	5.6%	11.7µM*	18.8%
CCOc1ccc(NC(=O)CN(C)C(=O)CCCc2c[nH]c3ccccc23)cc1OCC	10.4µM*	1.2%	?	-4.6%
N#Cc1c(NC(=O)C2CC(c3ccccc3O)=NO2)sc2c1CCC2 (stereo not drawn)	42.6%	-0.3%	-23.9%	-2.5%
O=S(=O)(c1ccc2c(c1)C(O)c1ccccc1CC2)C(F)(F)F (stereo not drawn)	7.38µM*	0.5%	3.29µM*	.
NC(=O)c1cc(-c2ccncc2)nc2ccc(Cl)cc12	?	-0.4%	?	-0.5%
COc1ccc(C(C#N)=C2C=C(Cl)C(=NO)C=C2Cl)cc1	.	.	.	22.4µM*
CC(Sc1cccc[n+]1[O-])c1ccccc1 (stereo not drawn)	-4.6%	-0.6%	?	-3.2%
COc1cc(C(=O)Nc2cc(C)c(OCC(=O)N3CCOCC3)c(C)c2)cc(OC)c1OC	?	4.5%	13.1µM*	3.2%
c1ccc2c(c1)CSc1ccccc1C2C1=NCCN1 (stereo not drawn)	-5.4%	-1.6%	-5.1%	-7.1%
CN(C(=O)c1cc2c(s1)-c1ccccc1S(=O)(=O)C2)c1ccccc1	9.28µM*	0.9%	?	4.0%
C#CCOCCOCCOCCNc1nc(N2CCN(C(=O)[C@H](C)n3cc(CCCN=C(N)N)nn3)CC2)nc(N2CCN(C(=O)[C@H](CCCCN)n3cc(CCCC)nn3)CC2)n1	?	22.3%	11.7µM*	.
CC1=CC2=NC(=O)/C(=C\c3cc(C)n(-c4ccccc4F)c3C)C(=N)N2O1	10.4µM*	18.6%	?	23.6%
CCc1ccc(/C=C2\SC(=S)N(CCCC(=O)Nc3ccccc3C(=O)O)C2=O)cc1	-3.3%	4.1%	16.5µM*	0.0%
SMILES	Pf growth 48h	SARS PLpro yeast	Pf growth 96h	AMA1 RON2 block
Cc1ccc(-n2ccc(-c3nn(-c4ccccc4)ccc3=O)n2)cc1	?	-3.7%	7.38µM*	-8.0%
CCn1ccc(C(=O)Nc2ccccc2Cl)n1	-18.2%	-0.6%	15.4%	8.8%
COc1ccc(CN2CC(=O)N(c3ccc(C)cc3)C2=S)cc1OC	?	22.4%	0.0%	-11.5%
CCOc1cc(C(=O)NCc2ccc(C)cc2)ccc1OCC(=O)N1CCOCC1	2.5%	0.3%	-6.1%	4.6%
Cc1ccc(N(C(=O)Cc2c[nH]c3ccccc23)C(C(=O)NC2CCCCC2)c2ccco2)cc1 (stereo not drawn)	10.4µM*	-4.0%	?	-7.1%
O=C1CCC(C(=O)OC(C(=O)c2c[nH]c3ccccc23)c2ccccc2)=NN1 (stereo not drawn)	25.1%	6.2%	32.7%	-8.3%
Cc1cc2cc(CCNC(=O)c3ccc(S(=O)(=O)N4CCCC4)cc3)c(=O)[nH]c2cc1C	9.28µM*	.	?	-1.9%

Screens: PubChem BioAssay, National Center for Advancing Translational Sciences (NCATS)
